These results are taken from PubChem BioAssay AID2551 (National Center for Advancing Translational Sciences (NCATS), 2010).

The campaign covered roughly 310,000 compounds. About 17,000 (5.5%) were called active. About 11% were inconclusive and are not listed. What follows is part of a selection rich in actives, with near analogues and random picks from the rest. Values without a mark were called inactive. The call rests on the fitted dose curve; in most records, active means well fitted inhibition curve with a large enough effect; inconclusive means small, poorly fitted or top-dose-only effect, or effect the other way; inactive means no such curve, though single readings can be large or run the other way.
On the % scale 0 is the no-effect control and ±100 the full control effect; potency means the concentration at half of the fitted maximal effect.

In the test the target is Nuclear receptor ROR-gamma (Mus musculus) (UniProt P51450). The test can be described thus: qHTS for inhibitors of ROR gamma transcriptional activity. Further: nearly all actives have a fitted effect of over 60% in size. The note with it: Drosophila S2 Gal4-RORgamma UAS-luciferase reporter, 20 h; series mostly up to 53.6 µM; activity change, negative = inhibition: at the top concentration. In outline: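 Read-out: Photinus luciferase luminescence; inhibitors lower reporter signal. Insect Schneider cells with Gal4-ROR gamma fusion under metallothionein promoter, UAS reporter; 700 uM final copper sulfate induction, 20 hr, ambient temperature.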
Chain of Nuclear receptor ROR-gamma (Mus musculus) (P51450 whole entry, looked up, the tested form may be a part): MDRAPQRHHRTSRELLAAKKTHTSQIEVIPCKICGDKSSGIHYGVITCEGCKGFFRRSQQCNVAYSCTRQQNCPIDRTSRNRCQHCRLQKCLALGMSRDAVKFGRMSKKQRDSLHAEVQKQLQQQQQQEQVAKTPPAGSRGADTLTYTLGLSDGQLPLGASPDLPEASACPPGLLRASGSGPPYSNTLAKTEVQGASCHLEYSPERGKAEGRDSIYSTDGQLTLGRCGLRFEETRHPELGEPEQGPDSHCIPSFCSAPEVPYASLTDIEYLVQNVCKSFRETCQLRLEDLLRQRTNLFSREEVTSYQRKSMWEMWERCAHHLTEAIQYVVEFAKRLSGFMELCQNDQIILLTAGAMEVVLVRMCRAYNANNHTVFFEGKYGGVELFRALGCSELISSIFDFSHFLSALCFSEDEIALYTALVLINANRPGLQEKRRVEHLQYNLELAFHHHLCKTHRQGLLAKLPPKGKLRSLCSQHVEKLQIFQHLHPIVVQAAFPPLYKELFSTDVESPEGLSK
On the technique in general: Quantitative high-throughput screening tests each substance at several concentrations.
As to `COc1ccc(NC(=S)N2CCCC(CO)C2)c(OC)c1` (stereo not drawn), the “activity change, negative = inhibition” value is 7.55%. Regarding `C=CCn1c(=S)sc2c(=O)[nH]c(C)nc21`, the “activity change, negative = inhibition” value was 6.04%.

In the case of `CCOC(=O)CNC(=O)CSc1nnc(-c2cccc(OC)c2)n1CC`, the “activity change, negative = inhibition” value was -4.98%.

`Cc1ccc(SCCSc2ncccn2)cc1`: the “activity change, negative = inhibition” value is -11%. On the same count and under the same terms, for `CCOc1ccc(NC(=S)N2CCC(N(C)CC3CCCO3)CC2)cc1` (stereo not drawn) the value was -15.5%. Turning to `COC(=O)C1=C(C)N(C)C(=S)NC1c1cc(OC)ccc1OC` (stereo not drawn), the Potency was 15.8 µM (active).

As to `NC(=O)Cn1cc(/C=N\NS(=O)(=O)c2ccccc2)c2ccccc21`, the “activity change, negative = inhibition” value is 22.4%.

With `CC(=O)NCCC(=O)Nc1cc(S(=O)(=O)N2CCCCC2)ccc1Oc1cccc(C)c1`, the “activity change, negative = inhibition” value was 11%. In the case of `Clc1ccc(CN2CCCCCC2)cc1Cl`, the “activity change, negative = inhibition” value was -12.3%. For `CCOC(=O)c1ccc(NC(=O)C2CC(=O)Nc3nc4ccccc4n32)cc1` (stereo not drawn), the “activity change, negative = inhibition” value was 0.863%. On the same count and under the same terms, for `COC(=O)c1cc(OCC(=O)NC2CCCc3ccccc32)cc(C(=O)OC)c1` (stereo not drawn) the value was -9.26%. Same read-out and setting: for `COc1ccc(S(=O)(=O)Nc2ccccc2C(=O)N2CCCC2)cc1C` the value was 17.8%. Same read-out and setting: for `CCNC(=O)N1c2ccccc2Sc2ccccc21` the value was 7.49%. As to `COc1cc(C(=O)NCc2nnc(SCC(=O)Nc3nc4ccc(C)cc4s3)o2)cc(OC)c1OC`, the Potency is 2.51 µM (active). For `CCOc1cc(/C=C2\SC(N3CCCCC3)=NC2=O)ccc1O`, the “activity change, negative = inhibition” value was 18.1%. For the compound `CCCc1cc(-c2n[nH]c(=S)n2CC)c2ccccc2n1`, the Potency is 11.2 µM (active). With `COC(=O)c1ccc(NC(=S)NN2CCOCC2)cc1`, the “activity change, negative = inhibition” value was 31.5%. `COc1ccc(CNC2CCCCC2)cc1`: the “activity change, negative = inhibition” value is -10.4%. Regarding `Cc1cc(C)c(S(=O)(=O)c2cc(F)ccc2C)c(=O)[nH]1`, the “activity change, negative = inhibition” value was 4.32%. With `CCc1ccc(N(CC(=O)NCc2cccnc2)S(=O)(=O)c2ccccc2)cc1`, the Potency is 14.1 µM (active). Consider `COC(=O)c1sc(NC(=O)c2csc3c2CCCC3)nc1C`, for which the Potency was 35.5 µM (active). Regarding `COc1ccccc1NC(=O)C1=C(C)Nc2ncnn2C1c1ccc(C)o1` (stereo not drawn), the “activity change, negative = inhibition” value is -5.98%. For the compound `S=C(c1ccccc1)N1CCCC1`, the “activity change, negative = inhibition” value is 4.25%. `Nc1ccc(-c2nnc(-c3ccccc3)o2)cc1`: the “activity change, negative = inhibition” value was 4.3%. With `CCOC(=O)c1ccc(NC(=O)c2cccnc2)cc1`, the “activity change, negative = inhibition” value was 20.6%. As to `CCOC(=O)c1sc(NC(=O)CCN2CCOCC2)c(C(=O)OCC)c1C`, the “activity change, negative = inhibition” value was -25.6%.

For the compound `CCC(C(=O)NCc1cccnc1)n1nc(C)c2sc3ccccc3c2c1=O` (stereo not drawn), the “activity change, negative = inhibition” value is 6.04%. On to `Cc1cc(F)ccc1NC(=S)NCCc1ccccc1`, for which the Potency was 5.62 µM (active).

With `Cc1ccc(N(NC(=O)C(C)(C)O)C(=O)c2ccccc2)cc1C`, the “activity change, negative = inhibition” value was -4.04%.

Take `Cc1cc(Cl)ccc1OCCCC(=O)Nc1cccc(-n2cnnn2)c1`: the “activity change, negative = inhibition” value was 35%. On the same count and under the same terms, with `Cc1cccc(CN2CCC(n3nccc3NC(=O)c3ccccc3C)CC2)n1` the figure was -24.1%. On to `O=C(NCc1ccccc1)C1CCN(C(=O)Cc2ccccc2)CC1`, for which the “activity change, negative = inhibition” value was 0.393%. `Cc1cc(C)cc(N(CC(=O)NC2CCCC2)C(=O)CCC(=O)Nc2nccs2)c1`: the “activity change, negative = inhibition” value is -15.8%. On to `COC(=O)Cn1cc(/C=C/[N+](=O)[O-])c2ccccc21`, for which the Potency was 10 µM (active).

With `Cc1ccc(NC(=O)c2c(NC(=O)CCC(=O)O)sc3c2CCCCC3)cc1`, the “activity change, negative = inhibition” value was -28.7%. Regarding `COc1ccc(C(=O)O/N=C(\N)c2ccccn2)cc1[N+](=O)[O-]`, the activity change, negative = inhibition was -42.4% [at 1.91 µM]. The same measure, in the same setting: for `Cc1cc(=O)oc2c(C)c(OCC(=O)NCCN3CCOCC3)ccc12` the value was -6.37%. Take `Cc1ccc2sc(NNC(=O)c3ccc4c(c3)OCCO4)nc2c1C`: the Potency is 7.94 µM (active).

Regarding `COc1ccccc1N(CC(=O)NC1CCCC1)C(=O)C1(C)CC(=O)N=C2C=CC(C)=CN21` (stereo not drawn), the “activity change, negative = inhibition” value was -3.48%. On the same count and under the same terms, with `O=S(=O)(c1ccccc1)N(Cc1cccc(F)c1)c1ccccc1` the figure was 2.19%.

Take `O=C(OCc1ccc([N+](=O)[O-])cc1)C1CC(=O)N(Cc2ccccc2Cl)C1` (stereo not drawn): the “activity change, negative = inhibition” value is 4.03%. As to `Cc1ccc(Nc2ccccc2N)cc1`, the Potency was 11.2 µM (active). Consider `Cc1ccc2nc(N(CCN(C)C)C(=O)C3=COCCO3)sc2c1`, for which the “activity change, negative = inhibition” value was -8.72%. As to `O=C(CNC(=O)c1ccc(Br)o1)NCC1CCCO1` (stereo not drawn), the “activity change, negative = inhibition” value is -16%.

For `CN1CCN(Cc2c(C(=O)N3CCc4ccccc4C3)nc3ccc(Cl)cn23)CC1`, the “activity change, negative = inhibition” value was -0.791%. Regarding `COC(=O)c1sc(=S)n(-c2ccc(Cl)cc2)c1C`, the “activity change, negative = inhibition” value is 2.4%. As to `O=C(CNC(=O)c1cccnc1)N/N=C/c1cccnc1`, the “activity change, negative = inhibition” value was -2.45%. Regarding `CCOc1cc(C)ccc1OCc1nnc(SCC(=O)Nc2cccc(C(=O)O)c2)n1-c1ccccc1`, the “activity change, negative = inhibition” value was -3.43%. As for `CCOc1ccccc1Oc1cn[nH]c1-c1ccc(OC)cc1O`, the Potency was 8.91 µM (active).

As for `C=C1CCN(C(CC(C)C)C(=O)N2CCOCC2)S(=O)(=O)c2ccccc21` (stereo not drawn), the “activity change, negative = inhibition” value was 7.59%. In the case of `Cc1ccc(NC(=O)c2cc(-c3ccccc3O)n[nH]2)cc1C`, the “activity change, negative = inhibition” value is -21.9%. On to `O=C(CN1CCCCCC1)Nc1ccc(Cl)cc1F`, for which the “activity change, negative = inhibition” value was -20.3%. Still for that read-out and setting: with `Cc1ccc(-c2nc(CSCC(=O)NC3CCN(Cc4ccccc4)CC3)c(C)o2)cc1` the figure was -2.39%.
